# Active and inactive are the calls of the source. Unless noted, no rule for the calls is given here.
# How the values were obtained:
# [1] = system: XIP peptide (Xip251-270) binding; assay: small-molecule binders of XIP peptide, primary screen, biochemical, small-molecule microarray, fluorescence 635/667 nm, 0.1 µg/mL protein (AID 1182); details: fluorescent protein binding, 635 nm, higher = more signal, called active from +8 up or from −8 down
# XIP peptide (Xip251-270) = assay: small-molecule binders of XIP peptide, primary screen, biochemical, small-molecule microarray, fluorescence 635/667 nm, 0.5 µg/mL protein (AID 1183); details: small-molecule microarray binding, fluorescence 635 nm; higher = more signal
# [2] = Plasmodium falciparum growth inhibition, primary screen, strain 3D7, DAPI fluorescence, 100 nL (AID 1184);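 also: parasites grown inside human red blood cells in medium with human serum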; details: P. falciparum 3D7 growth, 3 d, higher = more signal
# [3] = biological target: Homeobox protein Hox-A13 (Mus musculus) (UniProt Q62424); assay: inhibitors of HoxA13-DNA binding, primary screen, biochemical, fluorescence polarization, labeled oligonucleotide (AID 1185); details: 15 min, higher = more signal, called active from +8 up or from −8 down
# Chain of Homeobox protein Hox-A13 (Mus musculus) (Q62424 whole entry, looked up): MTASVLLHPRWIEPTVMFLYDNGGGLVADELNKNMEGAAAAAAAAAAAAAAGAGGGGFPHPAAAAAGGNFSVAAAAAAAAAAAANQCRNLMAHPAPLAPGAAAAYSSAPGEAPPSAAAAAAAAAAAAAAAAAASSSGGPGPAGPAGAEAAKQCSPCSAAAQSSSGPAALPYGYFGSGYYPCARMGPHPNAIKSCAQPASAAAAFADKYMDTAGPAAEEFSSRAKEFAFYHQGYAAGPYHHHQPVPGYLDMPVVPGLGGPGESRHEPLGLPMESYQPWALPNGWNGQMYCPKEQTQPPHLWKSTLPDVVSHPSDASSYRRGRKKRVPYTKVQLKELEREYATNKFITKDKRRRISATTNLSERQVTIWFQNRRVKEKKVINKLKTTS
# [4] = inhibitors of hydroxyurea-induced Chk1 phosphorylation, primary screen, imaging, HeLa, phospho-Chk1 antibody, percent positive cells (AID 1186); details: hydroxyurea-induced phospho-Chk1 immunofluorescence imaging, higher = more signal
# [5] = inhibitors of hydroxyurea-induced Chk1 phosphorylation, primary screen, imaging, HeLa, phospho-Chk1 nuclear intensity (AID 1187); details: hydroxyurea-induced phospho-Chk1 immunofluorescence imaging, higher = more signal
Structure (SMILES),composite z-score [1],composite z-score (XIP peptide (Xip251-270)),z-score [2],z-score [3],z-score [4],z-score [5]
COc1ccc(C#Cc2ccc3c(c2)[C@]2(C(=O)N3)[C@H](c3ccc(OCCO)cc3)N3[C@H](c4ccccc4)[C@H](c4ccccc4)OC(=O)[C@H]3[C@@H]2C(=O)Nc2nc3ccccc3s2)cc1,0.353 (inactive),0.522,-1.3,3.34 (inactive),0.141 (inactive),0.315 (inactive)
Cc1ccc(S(=O)(=O)N2CC(C(=O)O)=CCC2c2ccccc2)cc1 (stereo unspecified),0.624 (inactive),0.268,-0.863,-2.63 (inactive),-0.557 (inactive),-0.655 (inactive)
CCOC1=C2C(c3ccc(C)cc3)N(S(=O)(=O)c3ccc(C)cc3)CC2n2c(=O)n(-c3ccccc3)c(=O)n2C1 (stereo unspecified),0.346 (inactive),0.846,-0.102,-0.865 (inactive),-0.562 (inactive),0.0267 (inactive)
COCCOC(=O)N1C(=O)[C@@]2(c3cc(C#CCC(C(=O)OC)C(=O)OC)ccc31)[C@H](c1ccc(OCCO)cc1)N1[C@H](c3ccccc3)[C@H](c3ccccc3)OC(=O)[C@H]1[C@@H]2C(=O)NC[C@H](O)c1ccccc1,0.234 (inactive),0.851,-2.16,0.738 (inactive),-0.411 (inactive),-0.397 (inactive)
Oc1ccc2cc[n+](Cc3cccc(OC(F)(F)F)c3)cc2c1,0.143 (inactive),0.558,0.233,-3.08 (inactive),-0.208 (inactive),-0.16 (inactive)
COC(=O)C(CC#Cc1ccc2c(c1)[C@]1(C(=O)N2)[C@H](C(=O)N2CCCCCCC2)[C@H]2C(=O)O[C@H](c3ccccc3)[C@H](c3ccccc3)N2[C@@H]1c1ccccc1OCCO)C(=O)OC,8 (inactive),1.04,-2.21,1.03 (inactive),0.0041 (inactive),0.0484 (inactive)
CN(C)CCCC[C@@H]1NC(=O)[C@H]2C[C@@H](C(=O)NCCCCCNC(=O)CS)[C@@H](c3ccc(O)cc3)N2C1=O,-0.276 (inactive),0.903,-0.282,-2.09 (inactive),0.358 (inactive),0.155 (inactive)
C=CC[C@]1(C(=O)O)N=C(c2ccc(OCCCO)cc2)O[C@H]1c1ccccc1CN=[N+]=[N-],1 (inactive),-0.76,0.797,-5.35 (inactive),0.341 (inactive),-0.0268 (inactive)
COC(=O)[C@@]1(Cc2ccc(OC)cc2)[C@H]2c3cc(C(=O)N4CCCC4)n(CCc4ccccn4)c3C[C@H]2CN1C(=O)c1ccccc1,0.679 (inactive),0.864,-1.77,-5.3 (inactive),-0.235 (inactive),-0.224 (inactive)
CC(C)CNC(=O)[C@@]1(C)c2ccccc2C(=O)N(C(C)C)[C@H]1c1ccc(CO)cc1,-0.776 (inactive),-0.692,1.22,-1.35 (inactive),0.221 (inactive),-0.0172 (inactive)
COc1ccc([Si](C)(C)[C@@H]2[C@@H](CCO)O[C@]3(C(=O)N(Cc4ccccc4)c4ccc(N(C=O)c5ccccc5)cc43)[C@H]2C)cc1,0.581 (inactive),0.573,-2.79,-0.204 (inactive),-1.32 (inactive),-0.697 (inactive)
[N-]=[N+]=NCc1ccccc1[C@H]1OC(c2ccc(OCCCO)cc2)=N[C@@]1(Cc1ccccc1)C(=O)O,0.419 (inactive),0.652,0.45,-5.05 (inactive),-0.594 (inactive),-1.1 (inactive)
COC(=O)[C@@]1(Cc2ccc(OC)cc2)[C@H]2c3cc(C(=O)N4CCCC4)n(C[C@H](O)CO)c3C[C@H]2CN1C(=O)c1ccccc1,0.883 (inactive),-0.197,-1.17,-5.13 (inactive),0.0578 (inactive),-0.0868 (inactive)
C[C@]1(C(=O)NCC(F)(F)F)c2ccccc2C(=O)N(Cc2cc(F)cc(C(F)(F)F)c2)[C@H]1c1ccc(CO)cc1,0.362 (inactive),0.473,-1.31,-3.68 (inactive),0.305 (inactive),0.388 (inactive)
COCCCNC(=O)[C@@]1(Cc2ccccc2I)c2ccccc2C(=O)N(Cc2ccccc2)[C@H]1c1ccc(CO)cc1,0.433 (inactive),0.736,-1.04,-4.39 (inactive),-0.0143 (inactive),0.371 (inactive)
COc1ccc([Si](C)(C)[C@@H]2[C@@H](CCO)O[C@]3(C(=O)N(Cc4cccc(N(C=O)c5ccccc5)c4)c4ccccc43)[C@H]2C)cc1,1.31 (inactive),0.675,-2.51,-0.551 (inactive),-0.79 (inactive),-0.438 (inactive)
Cc1ccc(S[C@]2(C(=O)NCCN3CCOCC3)CC(=O)N(C3CCCCC3)[C@@H]2c2ccc(CO)cc2)cc1,-0.202 (inactive),0.886,-0.75,-4 (inactive),-0.0334 (inactive),0.206 (inactive)
COc1ccc([Si](C)(C)[C@H]2[C@H](CCO)O[C@@]3(C(=O)N(Cc4ccccc4)c4ccc(N5C(=O)COc6ccccc65)cc43)[C@@H]2C)cc1,0.577 (inactive),0.473,-1.09,-0.771 (inactive),-0.584 (inactive),-0.791 (inactive)
CC(=O)NCCCC[C@@H]1NC(=O)[C@@H]2C[C@H](C(=O)NCc3ccc(F)cc3)[C@H](c3ccc(O)cc3)N2C1=O,1.64 (inactive),1.01,-0.448,-1.2 (inactive),0.0701 (inactive),0.0917 (inactive)
C=CCC(OC(C)=O)[C@@H]1[C@@H](N(Cc2ccc(-c3cccc(C(F)(F)F)c3)o2)C(=O)c2ccc(C)cc2)c2cc(OCCCO)ccc2N1C(=O)c1ccc2ccccc2n1 (stereo partly specified),-0.0348 (inactive),-0.789,-0.537,-0.918 (inactive),-0.51 (inactive),-0.703 (inactive)
CC(C)[C@H]1COC(=O)N1C(=O)[C@H]1[C@@H](c2ccccc2)N(c2ccccc2)O[C@@H]1C,0.223 (inactive),0.267,0.0321,-3.46 (inactive),-0.965 (inactive),-1.2 (inactive)
O=C1C[C@@](C(=O)O)(c2ccc([N+](=O)[O-])cc2)[C@@H](c2ccc(CO)cc2I)N1CC12CC3CC(CC(C3)C1)C2,0.862 (inactive),0.771,-1.92,-5.13 (inactive),0.288 (inactive),0.285 (inactive)
[N-]=[N+]=NCc1ccccc1C[C@]1(C(=O)NCCN2CCOCC2)N=C(c2ccc(OCCCO)cc2)O[C@H]1c1ccccc1CN=[N+]=[N-],3.06 (inactive),0.578,-2.67,-2.59 (inactive),-0.26 (inactive),-0.787 (inactive)
COC(=O)c1c(CC[C@@H](CO)NC(=O)Nc2ncn[nH]2)oc(C(=O)Cc2ccccc2)c1C(=O)OC,0.782 (inactive),0.883,0.654,-2.98 (inactive),0.498 (inactive),-0.15 (inactive)
CC(C)NC(=O)[C@@H]1c2ccccc2C(=O)N(C2CCCCC2)[C@H]1c1ccc(CO)cc1,0.457 (inactive),0.254,-0.361,-2.65 (inactive),-0.0625 (inactive),-0.237 (inactive)
C=CCC(OC(C)=O)[C@@H]1[C@@H](N(Cc2ccc(-c3cccc(C(F)(F)F)c3)o2)C(=O)Cc2ccc(OC)cc2)c2cc(OCCCO)ccc2N1C(=O)Cc1ccc(OC)cc1 (stereo partly specified),-0.343 (inactive),0.278,-2.23,-3.42 (inactive),-0.186 (inactive),-0.0407 (inactive)

# From PubChem BioAssay
